Where “and” joins values, the source holds several entries; their conditions need not be identical. Equal values may be shown once. The panel holds about 83,000 compounds, 20% with a hit somewhere; the sample as a whole holds those more often.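 How to read the values: 0–100, growth inhibition (40 = 60% inhibited); 0, no net growth; -100 to 0, cell death (-40 = 40% of starting cells died; -100 = all dead).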 Calls of active or inactive are those of the source. Rule for the calls: active = growth percent below 10; inactive = the rest.
How the values were obtained:
Assay in all cases: NCI-60 one-dose screen, 48 h (100 = growth as untreated, 0 = no growth, -100 = all killed)
[1] = system: SK-MEL-2 melanoma; conditions: 10 µM unless noted
[2] = system: EKVX NSCLC; conditions: 10 µM unless noted
[3] = system: SN12C renal; conditions: 10 µM unless noted
[4] = system: UO-31 renal; conditions: 10 µM unless noted
[5] = system: TK-10 renal
[6] = system: ACHN renal; conditions: 10 µM unless noted
[7] = system: CAKI-1 renal; conditions: 10 µM unless noted
[8] = system: A498 renal; conditions: 10 µM unless noted
[9] = system: CCRF-CEM leukemia; conditions: 10 µM unless noted
[10] = system: MOLT-4 leukemia; conditions: 10 µM unless noted
[11] = system: SR leukemia; conditions: 10 µM unless noted
[12] = system: RPMI-8226 leukemia; conditions: 10 µM unless noted
[13] = system: OVCAR-8 ovarian; conditions: 10 µM unless noted
[14] = system: OVCAR-5 ovarian; conditions: 10 µM unless noted
[15] = system: OVCAR-4 ovarian; conditions: 10 µM unless noted
[16] = system: SK-OV-3 ovarian; conditions: 10 µM unless noted
[17] = system: IGROV1 ovarian; conditions: 10 µM unless noted
[18] = system: OVCAR-3 ovarian; conditions: 10 µM unless noted
[19] = system: HS 578T breast; conditions: 10 µM unless noted
[20] = system: NCI/ADR-RES ovarian; conditions: 10 µM unless noted

Measured: growth

O=C(Nc1c(Cl)cc(Cl)cc1Cl)ON=C1CCCCC1
inactive: [1] 107% | [2] 105% | [3] 98.4% | [4] 90.2% | [5]; 10 µM unless noted 100% | [6] 102% | [7] 97.2% | [8] 105% | [9] 102% | [10] 109% | [11] 98.4% | [12] 105% | [13] 104% | [14] 96.4% | [15] 108% | [16] 114% | [17] 109% | [18] 105% | [19] 99.3% | [20] 109%

NNc1ncccn1
inactive: [1] 90.2% | [2] 102% | [3] 103% | [4] 83.5% | [5]; 10 µM unless noted 92.2% | [6] 105% | [7] 102% | [8] 91.7% | [9] 109% | [10] 110% | [11] 98.2% | [12] 108% | [13] 108% | [14] 108% | [15] 101% | [16] 105% | [17] 111% | [18] 101% | [19] 91.5% | [20] 104%

Nc1cc2ccccc2c(O)c1O
inactive: [1] 85.3% | [2] 83.4% | [4] 55.2% | [5]; 10 µM unless noted 114% | [7] 84.5% | [8] 97.2% | [9] 19.6% | [12] 12.7% | [14] 76.1% | [16] 79.3% | [17] 67.3% | [19] 81.7% | [20] 55.3%
active: [3] -22.3% | [6] 9.52% | [10] -6.45% | [11] 0.498% | [13] -69.9% | [15] -97.7% | [18] -39.9%

COc1ccc(C)cc1NC(=O)SC(C)C
inactive: [1] 102% [100 µM] | [2] 102% [100 µM] | [3] 96.6% [100 µM] | [4] 82.9% [100 µM] | [5]; 10 µM unless noted 128% [100 µM] | [6] 100% [100 µM] | [7] 95.5% [100 µM] | [8] 92.3% [100 µM] | [9] 106% [100 µM] | [10] 106% [100 µM] | [11] 95.3% [100 µM] | [12] 99% [100 µM] | [13] 105% [100 µM] | [14] 102% [100 µM] | [15] 96.7% [100 µM] | [16] 111% [100 µM] | [17] 102% [100 µM] | [18] 116% [100 µM] | [19] 102% [100 µM] | [20] 103% [100 µM]

Clc1ccc(C(SCc2ccccc2)SCc2ccccc2)cc1
inactive: [1] 103% | [2] 89.9% | [3] 104% | [4] 90% | [5]; 10 µM unless noted 104% | [6] 101% | [7] 85% | [8] 81.3% | [9] 83.4% | [10] 84.9% | [11] 81% | [12] 83% | [13] 95.5% | [14] 93.3% | [15] 89% | [16] 94.9% | [17] 93.2% | [18] 90.1% | [19] 93.4% | [20] 98.9%

C=CC(C)(C)n1cc(C2=C(O)C(=O)C(c3cn(C(C)(C)C=C)c4ccccc34)=C(O)C2=O)c2ccccc21
inactive: [1] 95.9% | [2] 87.2% | [3] 101% | [4] 74.1% | [5]; 10 µM 92.7% | [6] 94.4% | [7] 89.7% | [9] 78.5% | [10] 88.7% | [11] 71.6% | [12] 104% | [14] 122% | [15] 92.4% | [16] 94.3% | [17] 99.5% | [18] 107% | [20] 97.5%
active: [5]; 100 µM -99.2% and -100%

CCOc1ccc(NC(=S)N2CCC(CCCC3CCN(C(=S)Nc4ccc(OCC)cc4)CC3)CC2)cc1
inactive: [1] 104% | [2] 60.5% | [3] 95.9% | [5]; 10 µM unless noted 96.9% | [6] 82.8% | [7] 69.7% | [8] 79% | [9] 81.6% | [10] 73.7% | [11] 95.2% | [12] 65.8% | [13] 92.2% | [14] 102% | [15] 85.1% | [16] 91.1% | [17] 94.5% | [18] 79.3% | [19] 85.3% | [20] 94%
active: [4] -7.89%

O=C(O)C1CSC(c2ccccc2)N1 (stereo not drawn)
inactive: [1] 89.2% | [2] 99.1% | [3] 93.2% | [4] 91.6% | [5]; 10 µM unless noted 95.6% | [6] 94.4% | [7] 105% | [8] 81% | [9] 121% | [10] 115% | [11] 115% | [12] 107% | [13] 106% | [14] 98.2% | [15] 111% | [16] 99.5% | [17] 105% | [18] 104% | [19] 88.4% | [20] 99.2%

O=S(=O)(O)C(C(I)I)S(=O)(=O)O
inactive: [1] 109% | [2] 112% | [3] 110% | [4] 89.6% | [5]; 10 µM unless noted 111% | [6] 114% | [7] 100% | [8] 106% | [9] 105% | [10] 103% | [11] 101% | [12] 114% | [13] 101% | [14] 114% | [15] 107% | [16] 106% | [17] 114% | [18] 105% | [19] 93.7% | [20] 113%

CCN(CC)CCOC(=O)Nc1c(C(C)C)cccc1C(C)C
inactive: [1] 124% | [2] 106% | [3] 105% | [4] 83.1% | [5]; 10 µM unless noted 105% | [6] 105% | [7] 88.9% | [8] 118% | [9] 98.4% | [10] 105% | [11] 101% | [12] 105% | [13] 102% | [14] 104% | [15] 108% | [16] 95.7% | [17] 100% | [18] 114% | [19] 105% | [20] 113%

CCCCOC(=O)c1ccccc1O
inactive: [1] 161% | [2] 106% | [3] 107% | [4] 99.2% | [5]; 10 µM unless noted 115% | [6] 104% | [7] 107% | [8] 129% | [10] 117% | [11] 154% | [12] 16.5% | [13] 107% | [14] 101% | [15] 105% | [16] 110% | [17] 118% | [18] 124% | [19] 103% | [20] 110%
active: [9] -71.6%

Cc1ccc2[nH]c3ccccc3c2c1
inactive: [1] 109% | [2] 108% | [3] 109% | [4] 91.3% | [5]; 10 µM unless noted 106% | [6] 110% | [7] 97.3% | [8] 82.5% | [9] 92.8% | [10] 94.4% | [11] 79.6% | [12] 106% | [13] 98.4% | [14] 105% | [15] 100% | [16] 113% | [17] 107% | [18] 104% | [19] 106% | [20] 109%

CSc1nsc(N)n1
inactive: [1] 94.2% | [2] 97.4% | [3] 96% | [4] 82.3% | [5]; 10 µM unless noted 101% | [6] 107% | [7] 97.2% | [8] 87.5% | [9] 108% | [10] 97.9% | [11] 98.4% | [12] 114% | [13] 105% | [14] 107% | [15] 104% | [16] 105% | [17] 97.6% | [18] 110% | [19] 90.7% | [20] 101%

CC(C)(C)CC1(C)NC(=O)NC1=O (stereo not drawn)
inactive: [1] 166% | [2] 108% | [3] 110% | [4] 100% | [5]; 10 µM unless noted 125% | [6] 109% | [7] 102% | [8] 120% | [10] 93.2% | [11] 134% | [12] 73.3% | [13] 109% | [14] 89.1% | [15] 106% | [16] 115% | [17] 125% | [18] 120% | [19] 105% | [20] 99.7%
active: [9] -59.7%

CC(=O)C1C(=O)C(=O)N(c2cccc([N+](=O)[O-])c2)C1=O (stereo not drawn)
inactive: [1] 114% | [2] 108% | [3] 101% | [4] 105% | [5]; 10 µM unless noted 125% | [6] 104% | [7] 102% | [8] 79.2% | [9] 106% | [10] 101% | [11] 95.6% | [12] 107% | [13] 106% | [14] 113% | [15] 103% | [16] 102% | [17] 109% | [18] 117% | [19] 93.8% | [20] 113%

COc1ccc2c(ccc[n+]2C)c1
inactive: [1] 103% | [2] 84.7% | [3] 104% | [4] 86.5% | [5]; 10 µM unless noted 102% | [6] 98.5% | [7] 96.4% | [8] 107% | [9] 98.3% | [10] 111% | [11] 115% | [12] 85.4% | [13] 94.8% | [14] 99.9% | [15] 91.9% | [16] 107% | [17] 85.3% | [18] 82.7% | [19] 80.2% | [20] 106%
